Only some compounds are listed: those with a hit (about 5.7% of all), similar ones and a draw of the others.
KB-V1 cytotox: qHTS assay for MDR1-selective chemotherapeutics: Primary screen using the drug-selected MDR subline cells KB-V1. KB-V1 MDR cells viability, CellTiter-Glo, 72 h. actives 3.4% (n = 400,000). Potency, µM (highest dose often 46.1 µM), usual class: cytotoxic; also: potency is read from the fitted curve at half-maximal effect; nearly all actives have a fitted effect of over 60% in size
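Cytotoxicity via CellTiter-Glo luminescence after 72 h compound exposure at 37 degrees C. Cells: drug-selected KB-V1 line, DMEM phenol-red free plus 10% FBS. Compounds tested at multiple concentrations; normalized data fitted to concentration-effect curves.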
Nrf2 inh: Nrf2 qHTS screen for inhibitors. A549 ARE-Fluc reporter, luciferase luminescence, 18-24 h. Potency, µM (doses to about 46 µM), inactives show at the top dose activity change, negative = inhibition, usual class: inhibitors. actives 2.1% (n = 360,000). AID 504444, 2011; also: potency is read from the fitted curve at half-maximal effect; nearly all actives have a fitted effect of over 60% in size
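In this cell-based qHTS, ARE-driven firefly luciferase in A549 cells reports Nrf2 activity; the luminescent signal after BugLite lysis is the measured value, with a prior CellTiter-Fluor read for cell health.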
Giardia kill: Small Molecules that selectively kill Giardia lamblia: qHTS; Giardia lamblia trophozoite viability; activity change, % at 7.66 µM, hits read low; actives 0.15% (n = 340,000); AID 540267, 2011; in the data active = activity change below about -80%; inconclusive = between about -30% and that limit;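 also: parasites exposed to compound for two days anaerobically before the ATP read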
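Trophozoite viability was measured as ATP-dependent luminescence, read 15-30 min after reagent addition. Before that, parasites at 100 cells/well were exposed to compounds for 48 h, anaerobically, at 37 deg C.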
KB-3-1 cytotox: qHTS assay for MDR1-selective chemotherapeutics: Primary screen using the parental adenocarcinoma cell KB-3-1. actives 1.4% (n = 400,000). Potency, µM (top dose mostly 46.1 µM), usual class: cytotoxic. KB-3-1 viability, CellTiter-Glo ATP luminescence, 72 h; also: potency is read from the fitted curve at half-maximal effect; nearly all actives have a fitted effect of over 60% in size
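KB-3-1 parental drug-naive adenocarcinoma cells in DMEM/10% FBS, incubated 72 h at 37 C with pin-transferred compounds across a concentration series. Viability by CellTiter-Glo luminescence; concentration-response curves fitted after normalization.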
PI4K2A block: qHTS for small molecular inhibitors of PI4K2A; purified PI4K2A, ADP-Glo luminescence, 1 h; stronger effect = lower value; Phosphatidylinositol 4-kinase type 2-alpha (Homo sapiens), Q9BTU6; actives 0.13% (n = 420,000); activity change, negative = inhibition, % at 76.9 µM; in the data active = activity change below about -50%; inconclusive = mostly about -30% to -49%;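 also: -100% = wells without enzyme as full effect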
Target sequence (Q9BTU6 whole entry, looked up): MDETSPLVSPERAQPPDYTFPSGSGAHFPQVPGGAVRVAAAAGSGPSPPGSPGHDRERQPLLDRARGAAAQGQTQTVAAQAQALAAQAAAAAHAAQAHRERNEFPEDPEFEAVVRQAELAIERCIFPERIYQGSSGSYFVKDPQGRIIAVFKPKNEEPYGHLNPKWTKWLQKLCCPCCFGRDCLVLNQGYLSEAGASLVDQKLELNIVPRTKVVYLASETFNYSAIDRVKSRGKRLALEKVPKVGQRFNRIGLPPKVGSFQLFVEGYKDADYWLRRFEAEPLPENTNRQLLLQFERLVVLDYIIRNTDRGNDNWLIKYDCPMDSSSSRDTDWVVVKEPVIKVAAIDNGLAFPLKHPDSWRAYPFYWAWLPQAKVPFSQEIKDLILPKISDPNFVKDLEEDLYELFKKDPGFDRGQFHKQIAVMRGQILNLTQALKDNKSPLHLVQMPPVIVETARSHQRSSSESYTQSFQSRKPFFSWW
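ADP-Glo luminescence measured ADP generated by PI4K2A enzyme (4 ug/mL before mixing) with 1.2 mM PI substrate (pre-mix) and 300 microM ATP (pre-mix). Tris pH7.5 buffer with MgCl2, Triton X-100; 1 h reaction at ambient temperature.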
A549 viability: Nrf2 qHTS screen for inhibitors: counterscreen for cytotoxicity; AID 504648, 2011; A549 ARE-Fluc cells, CellTiter-Fluor viability, 18-24 h; actives 0.16% (n = 390,000); Potency, µM (top dose mostly 46 µM), without a hit: top-dose activity change, negative = cytotoxicity, actives largely listed as inhibitors; also: potency is read from the fitted curve at half-maximal effect
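A549 ARE_Fluc cells in 5% FBS OPTI-MEM were exposed to compounds in concentration-response for 18-24 h at 37 deg C. Viability was read by CellTiter-Fluor fluorescence (Ex 405/Em 525) after 30 min, before the luciferase read.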
Active calls of the source: *; i = inactive; ? = inconclusive; nt = not tested or not shown. Unless noted, calls follow the shape of the dose curve; as a rule, active = well fitted curve in the direction sought with a large enough effect; inconclusive = small, poorly fitted or top-dose-only effect, or another doubt; inactive = no such curve, though single readings can be large; an effect the other way counts as inactive or inconclusive. Unless noted, % is scaled to controls: 0 for no effect and ±100 for the full control effect.

SMILES | KB-V1 cytotox | Nrf2 inh | Giardia kill | KB-3-1 cytotox | PI4K2A block | A549 viability
C[C@@H]1[C@H](c2ccccc2)OCCS(=O)(=O)N1Cc1ccccc1 | i | nt | nt | i | nt | nt
Cc1cc(C)nc(NC(=O)/C=C/c2ccc(Cl)cc2Cl)c1 | 9.2µM* | 5% | -16 | i | -2 | -2%
O=C1c2ccccc2NC(c2cc(Br)c3c(c2)OCO3)N1Cc1ccco1 (centres undefined) | i | 4% | -1 | i | nt | 3%
Cc1ccc(C(=O)n2nc(-c3ccco3)nc2NCc2cccs2)cc1 | i | 8.2µM* | nt | i | -2 | -5%
CCOC(=O)c1c(C)[nH]c(C(=O)COC(=O)CCSc2ccccc2)c1C | 1.6µM* | 5% | 16 | ? | -3 | -2%
Cc1ccc(NS(=O)(=O)c2ccc3ccccc3c2)cc1C | nt | ? | nt | nt | nt | 16%
CCOC(=O)c1c(-c2ccc(C)o2)csc1NC(=O)COC(=O)c1ccc(NC(N)=O)cc1 | i | 16µM* | -2 | i | -20 | -11%
COc1cccc(-c2nn(-c3ccc(C)cc3)cc2C(=O)N2CCc3cc(OC)c(OC)cc3C2)c1 | 23µM* | 14% | -2 | 18µM* | -7 | -29%
COc1ccc2c(c1)CCCN2C(=O)C1CCCN(S(=O)(=O)c2ccc(Br)s2)C1 (centres undefined) | nt | nt | nt | nt | -2 | nt
CCN(CC)c1ccc(NC(=O)c2ccc3c(c2)c(C)c(C)n3C)cc1 | 16µM* | -16% | 6 | 23µM* | -4 | -6%
Cc1c(Cl)cccc1NS(=O)(=O)c1cc2c(cc1F)NC(=O)CC2 | i | ? | nt | i | nt | -3%
Cc1cc(C)c(NC(=O)c2cccc3c2C(=O)N(C2CCCCC2)C3)c(C)c1 | ? | ? | -2 | 21µM* | 0 | ?
c1ccc2c(c1)nnn2Cc1nnc2sc(-c3ccncc3)nn12 | i | nt | -11 | i | 4 | 6%
COc1ccc(C2Nc3ccccc3C(=O)N2Cc2cccnc2)cc1COc1ccc(NC(C)=O)cc1 (centres undefined) | nt | ? | nt | nt | nt | -6%
O=C(NCCc1ccc(F)cc1)c1cc2ccccn2n1 | nt | nt | nt | nt | -4 | nt
COc1ccc(-c2cn3cc(Br)cnc3n2)cc1 | 10µM* | 27% | 1 | 13µM* | -1 | -1%
CCc1nc(SCC(=O)N2c3ccccc3Sc3ccccc32)c2ccccc2n1 | 8.2µM* | ? | -16 | i | -1 | 4%
CCN(CC)C(=O)CC(c1ccc(OC)cc1)c1c(OC)cc(OC)c2c(-c3ccccc3)cc(=O)oc12 (centres undefined) | nt | ? | -10 | nt | nt | ?
COc1ccc(C(=O)C[C@@H]2OC[C@H](C(C)C)N2S(=O)(=O)c2ccc(C)cc2)cc1OC | 21µM* | nt | nt | i | 1 | nt
COc1cc(/C=C/C(=O)c2c(O)ccc3c(C)cc(=O)oc23)ccc1O | ? | -13% | -9 | ? | -18 | -1%
COc1ccc(NC(=O)CC(=O)Nc2ccc(OC)cc2OC)c(OC)c1 | 21µM* | ? | 1 | i | 0 | ?
CCC(C(=O)Nc1ccccc1N1CCCC1)c1ccccc1F (centres undefined) | nt | nt | nt | nt | -4 | nt
CCOc1ccc(CNC(=O)CCS(=O)(=O)c2cc3c(cc2Cl)NC(=O)CO3)cc1OC | i | ? | nt | i | -4 | -4%
O=C(NC(=S)N1CCN(c2ccccn2)CC1)c1ccccc1 | ? | 6% | -6 | i | -1 | 6%
O=C(Nc1ccc(F)cc1)c1sccc1SCc1cccc(C(F)(F)F)c1 | ? | nt | 9 | i | 2 | 6%
Cc1ccccc1NC(=O)CSc1nc2cc3c(cc2cc1C)CCC3 | i | -22% | -16 | ? | -1 | ?
CCn1c(SCCOc2ccc(Cl)cc2)nnc1-c1cccs1 | 9.2µM* | ? | 1 | i | 4 | -3%
CCc1ccc(OCC2c3cc(OC)c(OC)cc3CCN2C(=O)COc2ccccc2)cc1 (centres undefined) | i | nt | nt | i | 3 | -24%
